Rows were chosen to be rich in hits. Some 16% of all compounds tested hit in one or more screens of this group.
TDP1 block: qHTS Assay for Inhibitors of Tyrosyl-DNA Phosphodiesterase (TDP1). recombinant TDP1, AlphaScreen DNA substrate cleavage. Potency, µM (series often up to 130 µM), for inactives: top-dose activity change, negative = inhibition, most hits filed as inhibitors. AID 485290, 2010. 350,000 compounds, 0.28% hits; also: potency is read from the fitted curve at half-maximal effect; % is scaled to controls: 0 for no effect and ±100 for the full control effect; nearly all actives have a fitted effect of over 40% in size
Target sequence (Q9NUW8 whole entry, looked up): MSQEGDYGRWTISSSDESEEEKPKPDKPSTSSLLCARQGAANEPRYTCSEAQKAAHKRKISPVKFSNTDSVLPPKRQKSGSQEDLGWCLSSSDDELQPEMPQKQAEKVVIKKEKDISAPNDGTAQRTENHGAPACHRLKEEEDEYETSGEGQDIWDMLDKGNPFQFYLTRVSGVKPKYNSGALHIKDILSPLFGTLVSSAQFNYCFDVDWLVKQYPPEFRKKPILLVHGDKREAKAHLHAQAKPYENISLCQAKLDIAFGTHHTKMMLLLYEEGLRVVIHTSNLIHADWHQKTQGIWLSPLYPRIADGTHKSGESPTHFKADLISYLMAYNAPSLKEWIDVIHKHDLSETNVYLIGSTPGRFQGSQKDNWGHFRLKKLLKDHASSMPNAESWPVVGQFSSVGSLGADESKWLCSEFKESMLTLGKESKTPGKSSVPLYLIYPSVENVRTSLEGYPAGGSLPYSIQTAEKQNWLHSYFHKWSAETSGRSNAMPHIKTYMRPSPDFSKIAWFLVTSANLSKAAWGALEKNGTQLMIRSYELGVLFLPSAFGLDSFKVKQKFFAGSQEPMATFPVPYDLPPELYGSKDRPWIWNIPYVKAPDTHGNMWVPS
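Tdp1 1 nM final; 15 min RT w/ cpd; substrate 15 nM, 5 min; beads 10 ug/ml, 10 min; AlphaScreen read. Neg ctrl: no enzyme.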
miR-21 act: qHTS Assay for Modulators of miRNAs and/orActivators of miR-21 | HeLa miR-21 FLuc reporter, luciferase, 48 h | Potency, µM (titrated, usually from 38.3 µM), for inactives: at the highest dose activity change, positive = activation, usual class: activators | 340,000 tested, under 10 active | AID 2288, 2010;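 also: % of control where 0% means no effect; miR-21 action dims this reporter so a rising signal means less miR-21 action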
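HeLa cells endogenously expressing miR-21, stably carrying CMV-driven firefly luciferase with a downstream miR-21 binding site, 2000 cells/well. Titrations up to approximately 40 uM, 48 hours; luciferase luminescence read.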
TDP1 cell noCPT: qHTS for Inhibitors of human tyrosyl-DNA phosphodiesterase 1 (TDP1): qHTS in cells in absence of CPT; DT40 Tdp1-/- hTDP1 cells, no CPT, ATP luminescence, 48 h; Potency, µM (titrated, usually from 46.2 µM), for inactives: at the top dose activity change, negative = growth inhibition, actives largely listed as inhibitors; 420,000 compounds, 15% hits; also: potency is read from the fitted curve at half-maximal effect; % is scaled to controls: 0 for no effect and ±100 for the full control effect; nearly all actives have a fitted effect of over 55% in size
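Growth kinetics read by CellTiter-Glo luminescence after ≥48 hr at 37 °C. Cells: DT40 Tdp1-/- stably carrying human TDP1, 400 per well, compound exposure in the absence of CPT (DMSO vehicle).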
uPA surface inh: qHTS for Inhibitors of Cell Surface uPA Generation. cell surface uPA generation assay, qHTS. Potency, µM (highest dose often 38.3 µM), inactives show at the top dose activity change, negative = inhibition, usual class: inhibitors. 330,000 compounds, 0.31% hits. AID 540303, 2011; active = well fitted inhibition curve with a large enough effect; inconclusive = small, poorly fitted or top-dose-only effect; inactive = no such curve, though single readings can be large or run the other way; tested in mouse RAW 264.7 cells; also: potency is read from the fitted curve at half-maximal effect; % is scaled to controls: 0 for no effect and ±100 for the full control effect; nearly all actives have a fitted effect of over 55% in size
TDP1 cell CPT: qHTS for Inhibitors of human tyrosyl-DNA phosphodiesterase 1 (TDP1): qHTS in cells in presence of CPT; chicken DT40 Tdp1-/-;hTDP1 cells + 20 nM CPT, ATP luminescence, 48 h; Potency, µM (highest dose often 46.2 µM), for the others: top-dose activity change, negative = growth inhibition, hits mostly inhibitors; 420,000 compounds, 12% hits; AID 686979, 2013; also: potency is read from the fitted curve at half-maximal effect; % is scaled to controls: 0 for no effect and ±100 for the full control effect; nearly all actives have a fitted effect of over 55% in size
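Chicken DT40 Tdp1-/- cells complemented with human TDP1, 400 cells/well, exposed to compounds plus 20 nM camptothecin for at least 48 h at 37 C; viability read as ATP content by CellTiter-Glo luminescence.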
The depositor's hits bear a star; [ ] = remark or other dose. Unless noted, calls follow the shape of the dose curve; as a rule, active = well fitted curve in the direction sought with a large enough effect; inconclusive = small, poorly fitted or top-dose-only effect, or another doubt; inactive = no such curve, though single readings can be large; an effect the other way counts as inactive or inconclusive.

What do the screens show for `CCn1c2ccccc2c2cc(CN3CCN(Cc4ccccc4F)CC3)ccc21`?
TDP1 block: -5%[12.3 µM]; miR-21 act: 28%; TDP1 cell noCPT: inconclusive; TDP1 cell CPT: inconclusive

Results for COc1ccc(C(CCNC(C)c2ccccc2)C(C)C)cc1 (stereo not drawn) ?
TDP1 block: 3%; miR-21 act: 13%; TDP1 cell noCPT: 16µM*; uPA surface inh: 2%; TDP1 cell CPT: inconclusive

What do the screens show for `COC(=O)c1ccccc1NC(=O)C12CC3CC(C1)CC(n1cnc(Cl)n1)(C3)C2`?
TDP1 block: 3%; miR-21 act: -6%; TDP1 cell noCPT: 16µM*; uPA surface inh: -1%; TDP1 cell CPT: 21µM*

Results for C[C@H]1CN=C(N(C)C)N1CC1CCCC1 ?
TDP1 block: -7%; TDP1 cell noCPT: -19%; uPA surface inh: 4%; TDP1 cell CPT: -7%

What do the screens show for `O=c1n(-c2ccccc2)c(=O)n2n1CC[C@H]1/C(=N\OCc3ccccc3)[C@H]3O[C@@H]3[C@@H](O)[C@@H]12`?
TDP1 block: 5%[21 µM]

Results for Cc1cc(C)n2c(NC3CCCCC3)c(CC(C)C)nc2n1 ?
TDP1 cell noCPT: 18µM*; TDP1 cell CPT: inconclusive

Results for COC(=O)[C@@]1(Cc2ccccc2)[C@@H]2C(=CC(=O)[C@H]2CC(=O)C(=O)N(C)C)CN1C(=O)c1ccccc1 ?
TDP1 block: -4%; miR-21 act: inconclusive; TDP1 cell noCPT: 8.2µM*; uPA surface inh: 2.8µM*; TDP1 cell CPT: 9.2µM*

How did COc1cc(OC)cc(-c2sc3ccc(OC)cc3c2C#CCO)c1 do in these assays?
TDP1 block: -4%; TDP1 cell noCPT: 21µM*; uPA surface inh: -2%; TDP1 cell CPT: inconclusive

What do the screens show for `Cc1ccc(Nc2nc3c(S(=O)(=O)c4ccccc4)nnn3c3ccsc23)c(C)c1`?
TDP1 block: 3%; miR-21 act: 2%; TDP1 cell noCPT: inconclusive; TDP1 cell CPT: inconclusive

How did CN1c2ccccc2N(C)C1c1ccc2c(c1)OCO2 do in these assays?
TDP1 block: 3%; miR-21 act: 5%; TDP1 cell noCPT: 16µM*; TDP1 cell CPT: 23µM*

Results for Cc1nnc(SCC(=O)NC(=O)NCc2ccco2)n1Cc1ccccc1 ?
TDP1 block: 50µM*; miR-21 act: -4%; TDP1 cell noCPT: -1%; uPA surface inh: 1%; TDP1 cell CPT: 0%

Results for CC(CNC(=O)C1CCN(S(=O)(=O)c2ccc3c(ccn3C)c2)CC1)c1ccccc1 (stereo not drawn) ?
TDP1 block: -2%; miR-21 act: 0%; TDP1 cell noCPT: -4%; TDP1 cell CPT: -23%

What do the screens show for `CCOc1ccc(CNC(=O)CC(C)n2nc(C)cc2C)cc1OC` (stereo not drawn)?
TDP1 block: 3%; miR-21 act: 30%; TDP1 cell noCPT: -1%; TDP1 cell CPT: -7%

Results for CC1CCN(c2ccc3c(c2)S(=O)(=O)c2cccc(C(=O)NC4CCCCC4)c2C3=O)CC1 ?
TDP1 block: 0%; TDP1 cell noCPT: 16µM*; uPA surface inh: -7%; TDP1 cell CPT: 16µM*

Results for O=C(O)C1CCC(N2C(=O)c3cccc([N+](=O)[O-])c3C2=O)CC1 (stereo not drawn) ?
TDP1 block: 6%; miR-21 act: -1%; TDP1 cell noCPT: 5%; uPA surface inh: -3%; TDP1 cell CPT: -3%

Screening results as filed in PubChem.
